Experimental data from PubChem BioAssay (NCATS).
Results filed as inconclusive are left out. A call without a number means that no potency is given here. Active and inactive are the calls of the source. Calls come from the whole dose curve; as a rule, active = well fitted inhibition curve with a large enough effect; inconclusive = small, poorly fitted or top-dose-only effect; inactive = flat fitted curve, though single readings scatter.

Tests used:
Experiment in all cases: qHTS profiling for inhibitors of Plasmodium falciparum proliferation (AID 504749); note: nearly all actives have a fitted effect of over 60% in size
Details in all cases: P. falciparum in erythrocytes, SYBR Green DNA, 72 h; series mostly up to 28.7 µM
AS120 = test system: AS120
How it was run: (§1)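 SYBR Green fluorescence of parasite DNA, read after lysis and overnight dark incubation, measured growth over 72 h in erythrocyte culture at 0.3% parasitemia and 2.5% hematocrit. Data normalised to DMSO and 0.29 uM artemisinin, with plate-drift correction.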

ATS189 = test system: ATS189
How it was run: as §1

ATS95 = test system: ATS95
How it was run: as §1

C2A = test system: C2A
How it was run: as §1

CP185 = test system: CP185
How it was run: as §1

CP191 = test system: CP191
How it was run: as §1

CP192 = test system: CP192
How it was run: as §1

CP194 = test system: CP194
How it was run: as §1

CP201 = test system: CP201
How it was run: as §1

CP203 = test system: CP203
How it was run: as §1

CP211 = test system: CP211
How it was run: as §1

CP215 = test system: CP215
How it was run: as §1

CP217 = test system: CP217
How it was run: as §1

CP237 = test system: CP237
How it was run: as §1

CP238 = test system: CP238
How it was run: as §1

CP247 = test system: CP247
How it was run: as §1

CP250 = test system: CP250
How it was run: as §1

CP252 = test system: CP252
How it was run: as §1

CP256 = test system: CP256
How it was run: as §1

CP260 = test system: CP260
How it was run: as §1
Potency is the fitted concentration of half-maximal effect.

Row | SMILES | Potency (AS120) | Potency (ATS189) | Potency (ATS95) | Potency (C2A) | Potency (CP185) | outcome (CP191) | outcome (CP192) | outcome (CP194) | outcome (CP201) | Potency (CP203) | outcome (CP211) | Potency (CP215) | outcome (CP217) | Potency (CP237) | Potency (CP238) | Potency (CP247) | Potency (CP250) | outcome (CP252) | outcome (CP256) | Potency (CP260)
1 | CCCCCCCCCCCCCCCCN | inactive | inactive | inactive | inactive | inactive | inactive | inactive | inactive | inactive | inactive | inactive | inactive | inactive | inactive | inactive | inactive | inactive | inactive | inactive | 
2 | Cn1c([N+](=O)[O-])cnc1COC(N)=O | inactive | inactive | inactive | inactive | inactive | inactive | inactive | inactive | inactive | inactive | inactive | inactive | inactive | inactive | inactive | inactive | inactive | inactive | inactive | inactive
3 | CC(=O)NCc1c(I)c(NC(C)=O)c(I)c(C(=O)O)c1I | inactive | inactive | inactive | inactive | inactive | inactive | inactive | inactive | inactive | inactive | inactive | inactive | inactive | inactive | inactive | inactive | inactive | inactive | inactive | inactive
4 | CC1CCc2cc(F)cc3c(=O)c(C(=O)O)cn1c23 (centres undefined) | inactive | inactive | inactive | inactive | inactive | inactive | inactive | inactive | inactive | inactive | inactive | inactive | inactive | inactive | inactive | inactive | inactive | inactive | inactive | inactive
5 | CN1C(C)(C)CCCC1(C)C | inactive | inactive | inactive | inactive | inactive | inactive | inactive | inactive | inactive | inactive | inactive | inactive | inactive | inactive | inactive | inactive | inactive | inactive | inactive | inactive
6 | CC(=O)Oc1cccc(O)c1 | inactive | inactive | inactive | inactive | inactive | inactive | inactive | inactive | inactive | inactive | inactive | inactive | inactive | inactive | inactive | inactive | inactive | inactive | inactive | inactive
7 | CC(=O)NS(=O)(=O)c1ccc(N)cc1 | inactive | inactive | inactive | inactive | inactive | inactive | inactive | inactive | inactive | inactive | inactive | inactive | inactive | inactive | inactive | inactive | inactive | inactive | inactive | inactive
8 | O=C(O)c1ccc(OCCCOc2ccc(C(=O)O)cc2)cc1 | inactive | inactive | inactive | inactive | inactive | inactive | inactive | inactive | inactive | inactive | inactive | inactive | inactive | inactive | inactive | inactive | inactive | inactive | inactive | inactive
9 | Cn1c(=O)c2c(ncn2CCO)n(C)c1=O | inactive | inactive | inactive | inactive | inactive | inactive | inactive | inactive | inactive | inactive | inactive | inactive | inactive | inactive | inactive | inactive | inactive | inactive | inactive | inactive
10 | Nc1ccc(S(=O)(=O)c2ccc(N)cc2)cc1 | inactive | inactive | inactive | inactive | inactive | inactive | inactive | inactive | inactive | inactive | inactive | inactive | inactive | inactive | inactive | inactive | inactive | inactive | inactive | inactive
11 | NS(=O)(=O)c1ccc(C(=O)O)cc1 | inactive | inactive | inactive | inactive | inactive | inactive | inactive | inactive | inactive | inactive | inactive | inactive | inactive | inactive | inactive | inactive | inactive | inactive | inactive | inactive
12 | O=c1[nH]cnc2nc[nH]c12 | inactive | inactive | inactive | inactive | inactive | inactive | inactive | inactive | inactive | inactive | inactive | inactive | inactive | inactive | inactive | inactive | inactive | inactive | inactive | inactive
13 | Cc1c(NC(C)C)c(=O)n(-c2ccccc2)n1C | inactive | inactive | inactive | inactive | inactive | inactive | inactive | inactive | inactive | inactive | inactive | inactive | inactive | inactive | inactive | inactive | inactive | inactive | inactive | inactive
14 | CC(O)CCCCn1c(=O)c2c(ncn2C)n(C)c1=O (centres undefined) | inactive | inactive | inactive | inactive | inactive | inactive | inactive | inactive | inactive | inactive | inactive | inactive | inactive | inactive | inactive | inactive | inactive | inactive | inactive | inactive
15 | OCC(O)CS (centres undefined) | inactive | inactive | inactive | inactive | inactive | inactive | inactive | inactive | inactive | inactive | inactive | inactive | inactive | inactive | inactive | inactive | inactive | inactive | inactive | inactive
16 | OCc1ccc(Cl)cc1Cl | inactive | inactive | inactive | inactive | inactive | inactive | inactive | inactive | inactive | inactive | inactive | inactive | inactive | inactive | inactive | inactive | inactive | inactive | inactive | inactive
17 | O=c1[nH]c2cc(C(F)(F)F)c(N3CCOCC3)cc2n(CP(=O)(O)O)c1=O | inactive | inactive | inactive | inactive | inactive | inactive | inactive | inactive | inactive | inactive | inactive | inactive | inactive | inactive | inactive | inactive | inactive | inactive | inactive | inactive
18 | CCN(CC)CCOC(=O)C(c1ccccc1)c1ccccc1 | inactive | inactive | inactive | inactive | inactive | inactive | inactive | inactive | inactive | inactive | inactive | inactive | inactive | inactive | inactive | inactive | inactive | inactive | inactive | inactive
19 | O=C1c2ccccc2S(=O)(=O)N1CCCCN1CCN(c2ncccn2)CC1 | inactive | inactive | inactive | inactive | inactive | inactive | inactive | inactive | inactive | inactive | inactive | inactive | inactive | inactive | inactive | inactive | inactive | inactive | inactive | inactive
20 | NC(=O)CC[C@@H](N)C(=O)O | inactive | inactive | inactive | inactive | inactive | inactive | inactive | inactive | inactive | inactive | inactive | inactive | inactive | inactive | inactive | inactive | inactive | inactive | inactive | inactive
21 | Cc1ccccc1N=Nc1ccc(N=Nc2c(O)ccc3ccccc23)c(C)c1 | inactive | inactive | inactive | inactive | inactive | inactive | inactive | inactive | inactive | inactive | inactive | inactive | inactive | inactive | inactive | inactive | inactive | inactive | inactive | inactive
22 | C[C@@H](N)C(=O)O | inactive | inactive | inactive | inactive | inactive | inactive | inactive | inactive | inactive | 9.53 µM (active) | inactive | 1.69 µM (active) | inactive | inactive | inactive | inactive | inactive | inactive | inactive | inactive
23 | COC(=O)c1ccc(O)cc1 | inactive | inactive | inactive | inactive | inactive | inactive | inactive | inactive | inactive | inactive | inactive | inactive | inactive | inactive | inactive | inactive | inactive | inactive | inactive | inactive
24 | C[N+](C)(C)CC[N+]1(C)Cc2c(Cl)c(Cl)c(Cl)c(Cl)c2C1 | inactive | inactive | inactive | inactive | inactive | inactive | inactive | inactive | inactive | inactive | inactive | inactive | inactive | inactive | inactive | inactive | inactive | inactive | inactive | inactive
25 | NS(=O)(=O)c1cc(-c2nn[nH]n2)c(NCc2cccs2)cc1Cl | inactive | inactive | inactive | inactive | inactive | inactive | inactive | inactive | inactive | inactive | inactive | inactive | inactive | inactive | inactive | inactive | inactive | inactive | inactive | inactive
26 | CCCCCCCCCCC(CO)CCCCCCCC (centres undefined) | inactive | inactive | inactive | inactive | inactive | inactive | inactive | inactive | inactive | inactive | inactive | inactive | inactive | inactive | inactive | inactive | inactive | inactive | inactive | inactive
27 | O=C(NCN1CCOCC1)c1cnccn1 | inactive | inactive | inactive | inactive | inactive | inactive | inactive | inactive | inactive | inactive | inactive | inactive | inactive | inactive | inactive | inactive | inactive | inactive | inactive | inactive
28 | O=C(/C=C/c1ccccc1)OCc1ccccc1 | inactive | inactive | inactive | inactive | inactive | inactive | inactive | inactive | inactive | inactive | inactive | inactive | inactive | inactive | inactive | inactive | inactive | inactive | inactive | inactive
29 | CC(C)CCOC(=O)c1ccc(N(C)C)cc1 | inactive | inactive | inactive | inactive | inactive | inactive | inactive | inactive | inactive | inactive | inactive | inactive | inactive | inactive | inactive | inactive | inactive | inactive | inactive | inactive
